# Source: ChEMBL document CHEMBL1961873, “Compounds: GSK PKIS; Assays: Nanosyn kinase panel” (2012)
# Where “and” joins values, the source holds several entries; their conditions need not be identical. Equal values may be shown once.
# What was measured:
# [1] = target: Protein kinase C gamma type (Homo sapiens) (UniProt P05129); conditions: at 1 µM;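 further: each value is an averaged percent inhibition of the enzyme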
# [2] = target: T1, Protein kinase C iota type (Homo sapiens) (UniProt P41743); conditions: at 0.1 µM
# T1 sequence (whole entry): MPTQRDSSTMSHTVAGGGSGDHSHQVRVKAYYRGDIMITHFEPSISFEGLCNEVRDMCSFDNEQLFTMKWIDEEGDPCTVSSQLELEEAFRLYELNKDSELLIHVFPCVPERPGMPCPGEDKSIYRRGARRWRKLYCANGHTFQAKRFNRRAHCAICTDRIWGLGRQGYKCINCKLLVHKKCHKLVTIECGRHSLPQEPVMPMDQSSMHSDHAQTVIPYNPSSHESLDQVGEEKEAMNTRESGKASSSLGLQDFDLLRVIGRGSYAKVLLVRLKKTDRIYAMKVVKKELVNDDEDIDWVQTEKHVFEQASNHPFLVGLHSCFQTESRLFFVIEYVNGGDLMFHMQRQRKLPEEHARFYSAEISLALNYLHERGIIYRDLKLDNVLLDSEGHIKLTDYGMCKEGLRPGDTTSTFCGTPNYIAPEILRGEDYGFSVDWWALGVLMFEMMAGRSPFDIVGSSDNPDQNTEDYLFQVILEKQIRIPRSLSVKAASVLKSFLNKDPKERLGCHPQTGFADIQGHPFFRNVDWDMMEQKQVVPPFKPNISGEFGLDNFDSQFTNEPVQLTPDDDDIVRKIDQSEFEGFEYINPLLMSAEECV
# [3] = target: T1, Protein kinase C iota type (Homo sapiens); conditions: at 1 µM
# [4] = target: Protein kinase C theta type (Homo sapiens) (UniProt Q04759); conditions: at 0.1 µM
# Chain of Protein kinase C theta type (Homo sapiens) (Q04759 whole entry, looked up): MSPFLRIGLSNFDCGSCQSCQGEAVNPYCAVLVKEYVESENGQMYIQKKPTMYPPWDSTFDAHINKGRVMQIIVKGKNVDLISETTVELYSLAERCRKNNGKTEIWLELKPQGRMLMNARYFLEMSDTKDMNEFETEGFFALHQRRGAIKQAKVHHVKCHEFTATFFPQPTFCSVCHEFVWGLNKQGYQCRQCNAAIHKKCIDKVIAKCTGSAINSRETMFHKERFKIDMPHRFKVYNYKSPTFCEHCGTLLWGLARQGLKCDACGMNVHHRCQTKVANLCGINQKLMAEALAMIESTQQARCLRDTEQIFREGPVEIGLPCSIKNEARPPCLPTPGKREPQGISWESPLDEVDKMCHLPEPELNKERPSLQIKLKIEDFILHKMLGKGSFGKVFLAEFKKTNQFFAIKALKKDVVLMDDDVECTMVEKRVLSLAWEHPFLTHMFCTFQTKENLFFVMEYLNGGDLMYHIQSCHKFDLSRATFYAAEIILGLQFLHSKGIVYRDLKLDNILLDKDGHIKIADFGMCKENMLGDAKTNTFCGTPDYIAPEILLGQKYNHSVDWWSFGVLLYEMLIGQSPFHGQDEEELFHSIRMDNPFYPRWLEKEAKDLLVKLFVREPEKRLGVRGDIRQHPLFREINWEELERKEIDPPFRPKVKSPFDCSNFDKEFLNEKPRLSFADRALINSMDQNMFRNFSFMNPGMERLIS
# [5] = target: Protein kinase C theta type (Homo sapiens) (UniProt Q04759); conditions: at 1 µM
# [6] = target: Protein kinase C beta type (Homo sapiens) (UniProt P05771); conditions: at 0.1 µM
# Chain of Protein kinase C beta type (Homo sapiens) (P05771 2-671 limits assumed): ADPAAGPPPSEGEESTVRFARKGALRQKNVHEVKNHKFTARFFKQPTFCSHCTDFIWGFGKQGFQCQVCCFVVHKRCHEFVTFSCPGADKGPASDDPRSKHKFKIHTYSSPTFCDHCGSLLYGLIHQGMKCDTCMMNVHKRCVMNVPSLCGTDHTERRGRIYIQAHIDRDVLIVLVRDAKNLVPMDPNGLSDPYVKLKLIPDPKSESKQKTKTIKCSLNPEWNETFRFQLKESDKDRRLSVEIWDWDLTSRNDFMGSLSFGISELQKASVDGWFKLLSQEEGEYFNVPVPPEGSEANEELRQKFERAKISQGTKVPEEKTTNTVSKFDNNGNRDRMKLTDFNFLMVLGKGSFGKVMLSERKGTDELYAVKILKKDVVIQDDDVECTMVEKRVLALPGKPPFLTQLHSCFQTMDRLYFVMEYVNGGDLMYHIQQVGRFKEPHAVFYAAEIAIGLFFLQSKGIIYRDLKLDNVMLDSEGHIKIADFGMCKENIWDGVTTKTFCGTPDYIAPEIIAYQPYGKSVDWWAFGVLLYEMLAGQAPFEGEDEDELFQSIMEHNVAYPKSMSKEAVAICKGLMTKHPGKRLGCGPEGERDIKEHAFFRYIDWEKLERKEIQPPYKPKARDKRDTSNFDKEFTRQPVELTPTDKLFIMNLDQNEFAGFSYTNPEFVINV
# [7] = target: Protein kinase C beta type (Homo sapiens) (UniProt P05771); conditions: at 1 µM
# [8] = target: T2, Serine/threonine-protein kinase D1 (Homo sapiens) (UniProt Q15139); conditions: at 0.1 µM
# T2 sequence (whole entry): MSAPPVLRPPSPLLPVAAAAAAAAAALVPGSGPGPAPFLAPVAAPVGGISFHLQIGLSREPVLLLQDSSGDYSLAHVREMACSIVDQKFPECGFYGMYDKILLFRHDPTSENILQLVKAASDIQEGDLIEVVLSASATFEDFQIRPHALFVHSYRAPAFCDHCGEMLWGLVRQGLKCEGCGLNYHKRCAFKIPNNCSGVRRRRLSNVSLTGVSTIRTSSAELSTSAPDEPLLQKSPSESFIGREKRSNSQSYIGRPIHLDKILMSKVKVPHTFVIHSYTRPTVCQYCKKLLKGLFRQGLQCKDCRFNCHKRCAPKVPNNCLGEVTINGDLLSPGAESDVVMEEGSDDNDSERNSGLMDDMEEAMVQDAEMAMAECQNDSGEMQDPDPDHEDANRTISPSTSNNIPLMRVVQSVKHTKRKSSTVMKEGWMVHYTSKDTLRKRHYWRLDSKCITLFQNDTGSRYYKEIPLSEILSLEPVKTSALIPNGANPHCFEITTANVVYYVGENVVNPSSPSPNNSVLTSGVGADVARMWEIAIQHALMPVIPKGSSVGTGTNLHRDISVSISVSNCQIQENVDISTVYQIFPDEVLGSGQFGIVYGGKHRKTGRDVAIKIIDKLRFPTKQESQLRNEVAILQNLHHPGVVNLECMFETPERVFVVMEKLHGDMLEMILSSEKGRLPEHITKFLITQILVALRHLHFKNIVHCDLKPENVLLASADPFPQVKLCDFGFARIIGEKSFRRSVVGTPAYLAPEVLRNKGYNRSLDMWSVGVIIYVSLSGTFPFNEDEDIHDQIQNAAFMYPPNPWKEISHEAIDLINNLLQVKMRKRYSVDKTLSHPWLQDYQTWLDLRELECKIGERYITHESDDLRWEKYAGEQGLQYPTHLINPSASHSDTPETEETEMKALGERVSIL
# [9] = target: T2, Serine/threonine-protein kinase D1 (Homo sapiens); conditions: at 1 µM
# [10] = target: T3, Serine/threonine-protein kinase D2 (Homo sapiens) (UniProt Q9BZL6); conditions: at 0.1 µM;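 further: reported percent inhibition values are means, part of the GSK PKIS kinase panel screen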
# T3 sequence (whole entry): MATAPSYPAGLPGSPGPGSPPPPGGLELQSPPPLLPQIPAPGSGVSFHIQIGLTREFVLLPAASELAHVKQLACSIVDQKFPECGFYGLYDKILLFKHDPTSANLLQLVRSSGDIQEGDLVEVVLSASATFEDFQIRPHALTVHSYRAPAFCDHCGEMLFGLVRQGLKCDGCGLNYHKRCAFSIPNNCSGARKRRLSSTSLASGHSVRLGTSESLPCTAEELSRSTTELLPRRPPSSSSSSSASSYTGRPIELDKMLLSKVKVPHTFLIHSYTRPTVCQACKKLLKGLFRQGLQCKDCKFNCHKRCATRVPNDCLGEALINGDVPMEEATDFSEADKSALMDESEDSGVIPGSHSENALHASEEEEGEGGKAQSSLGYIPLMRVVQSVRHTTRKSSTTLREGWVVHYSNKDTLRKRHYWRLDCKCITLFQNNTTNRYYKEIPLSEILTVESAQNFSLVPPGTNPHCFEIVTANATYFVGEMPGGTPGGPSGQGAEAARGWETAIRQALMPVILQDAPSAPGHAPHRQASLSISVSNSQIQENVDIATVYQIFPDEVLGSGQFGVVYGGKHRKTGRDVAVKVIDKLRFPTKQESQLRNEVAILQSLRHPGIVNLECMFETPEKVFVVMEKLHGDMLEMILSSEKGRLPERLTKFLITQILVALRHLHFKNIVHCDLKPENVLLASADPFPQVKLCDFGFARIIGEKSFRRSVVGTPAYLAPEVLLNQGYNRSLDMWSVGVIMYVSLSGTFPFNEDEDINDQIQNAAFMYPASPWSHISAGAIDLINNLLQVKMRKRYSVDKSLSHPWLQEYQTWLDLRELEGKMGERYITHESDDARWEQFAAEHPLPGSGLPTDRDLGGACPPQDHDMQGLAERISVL
Compound,inhibition [1],inhibition [2],inhibition [3],inhibition [4],inhibition [5],inhibition [6],inhibition [7],inhibition [8],inhibition [9],inhibition [10]
NC(=O)c1ccc2c(-c3ccnc(NCCCO)n3)c(-c3ccc(F)cc3)nn2c1,7.09%,1.98%,3.92%,2.7%,2.63%,4.8%,24.3%,6.13%,25.5%,7.41%
CN1CCC(C(=O)Nc2n[nH]c3nc(-c4ccc(O)cc4)c(Br)cc23)CC1,7.76% and 8.57%,3.63% and -0.08%,8.06% and 5.91%,2.17% and 0.5%,7.83% and 2.97%,6.51% and 5.4%,30.5% and 31.2%,1.71% and 3.32%,5.76% and 5.75%,1.9% and 3.95%
Cc1ccc(-c2cc3c(NC(=O)C4CC4)ncnc3o2)cc1,2.25%,2.54%,2.8%,2.02%,1.79%,5.24%,0.65%,3.45%,6.06%,4.1%
Cc1cc(O)cc(C)c1/C=C/c1cncc(C(N)=O)c1,2.79%,0.54%,1.6%,1.21%,0.54%,1.28%,1.05%,2.25%,3.69%,2.04%
c1ccc(-c2n[nH]cc2-c2ccnc(-c3ccc(OCCn4ccnc4)cc3)c2)nc1,2.35%,0.38%,-0.37%,0.23%,0.98%,0.85%,-0.29%,9.5%,56.5%,14.6%
COc1cc(Nc2ncc(-c3ccccc3)o2)cc(OC)c1,2.55%,2.88%,3.11%,2.43%,3.38%,0.78%,2.17%,4.12%,5.16%,3.39%
OCCCNc1nccc(-c2c(-c3ccc(F)cc3)nn3cc(C(F)(F)F)ccc23)n1,1.12%,0.77%,4.1%,0.12%,0.91%,1.5%,7.52%,1.85%,14.1%,2.01%
CCN1CCC(C(=O)Nc2n[nH]c3nnc(-c4cccc(F)c4F)cc23)CC1,-0.22%,-0.71%,-1.05%,0.26%,-1.11%,0.39%,0.87%,-0.1%,-0.6%,0.26%
CS(=O)(=O)CCNCc1ccc(-c2ccc3ncnc(Nc4ccc(OCc5ccccc5)cc4)c3c2)o1,3.26%,1.61%,1.87%,1.49%,2.01%,0.51%,0.86%,3.17%,4.08%,2.78%
CCOc1ccc2c(-c3ccnc(Nc4cc(OC)cc(C(F)(F)F)c4)n3)cnn2n1,1.98%,1.79%,-0.03%,0.28%,-0.68%,1.09%,3.36%,0.73%,0.65%,0.66%
CNC(=O)c1sc(-n2cnc3cc(OC)c(OC)cc32)cc1OCc1ccccc1C(F)(F)F,-2.1%,1.37%,0.74%,2.36%,0.67%,1.04%,1.38%,3.83%,4.48%,4%
CN(C)CCNC(=O)Nc1ccc(N(C)c2ccnc(Nc3ccc(CS(C)(=O)=O)cc3)n2)cc1,3.46%,1.77%,4.15%,2.29%,2.96%,0.79%,0.59%,3.85%,7.28%,3.75%
CS(=O)(=O)CCNCc1ccc(-c2ccc3ncnc(Nc4ccc(OCc5cccc(C(F)(F)F)c5)cc4)c3c2)o1,-0.26%,2.37%,2.7%,2.36%,5.13%,1.56%,3.15%,4.62%,6.2%,5.3%
CC1(C)CC(n2cnc(-c3ccc(F)cc3)c2-c2ccnc(N)n2)CC(C)(C)N1,1.2%,0.48%,0.2%,0.49%,1.27%,1.08%,4.59%,0.74%,3.49%,1.47%
O=C(O[C@H]1CN[C@H](C#Cc2cc3ncnc(Nc4ccc(OCc5cccc(F)c5)c(Cl)c4)c3s2)C1)N1CCOCC1,5.45%,1.77%,0.9%,3.84%,5.14%,2.11%,1.21%,4.61%,6.86%,6.18%
CC(C)c1ccc(-c2cc(-c3c[nH]nc3-c3ccccn3)ccn2)cc1,1.42%,-0.37%,1.12%,0.13%,-0.28%,0.43%,1.4%,1.12%,8.61%,1.16%
